# ± gives the standard deviation of the averaged measurements.
# Legend:
# DLD1 [1] = test: cell viability (CellTiter-Glo) relative to plate median (fraction of plate median); higher = more viable cells; details: 5 µM; treatment time 24 h; reporter: 7TFP
# Procedure, shortened: (§1)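 Each entry is a luminescence signal normalised to the plate median, averaged over independent replicates. The replicate count was two, and the cells were colorectal cancer lines with stable lentiviral TCF/Wnt firefly luciferase reporters exposed to library compounds at a final 5 µM for 24 h. Firefly luciferase and CellTiterGlo were measured on parallel plates.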
# HCT116 = test: as above; details: 5 µM; treatment time 24 h; reporter: TCF4/Wnt
# Procedure, shortened: as §1
# SW480 [2] = test: as above; details: 5 µM; treatment time 24 h; reporter: 7TFP
# Procedure, shortened: as §1
# DLD1 [3] = test: TCF/Wnt firefly luciferase reporter signal relative to plate median (fraction of plate median); higher = higher Wnt reporter signal; details: 5 µM; treatment time 24 h; reporter: 7TFP
# Procedure, shortened: as §1
# SW480 [4] = test: as above; details: 5 µM; treatment time 24 h; reporter: 7TFP
# Procedure, shortened: as §1
Compound,cell viability (DLD1 [1]),cell viability (HCT116),cell viability (SW480 [2]),TCF/Wnt firefly luciferase reporter signal (DLD1 [3]),TCF/Wnt firefly luciferase reporter signal (SW480 [4])
CCC(Cc1c(I)cc(I)c(N)c1I)C(=O)O (stereo not given),1.08 ± 0.057,1.05 ± 0.035,1.07 ± 0.028,1.035 ± 0.0071,1.04 ± 0.035
CN1CCCN=C1/C=C/c1cccs1,0.984 ± 0.022,0.903 ± 0.093,1.05,1.135 ± 0.0071,0.994 ± 0.037
OC(CCN1CCCC1)(c1ccccc1)C1CCCCC1 (stereo not given),1.03,1.01 ± 0.043,1.03 ± 0.054,1.12 ± 0.15,0.981 ± 0.017
CN(CCOc1ccc(CC2SC(=O)NC2=O)cc1)c1ccccn1 (stereo not given),0.935 ± 0.03,0.894 ± 0.044,0.949 ± 0.04,0.899 ± 0.09,0.906 ± 0.15
COc1ccc(-c2cc(=O)c3c(OC)c(OC)c(OC)c(OC)c3o2)cc1OC,0.9 ± 0.064,0.914 ± 0.059,1.04 ± 0.067,0.951 ± 0.034,0.992 ± 0.011
CON,1.03 ± 0.093,1.01 ± 0.046,0.984 ± 0.018,0.982 ± 0.04,0.981 ± 0.027
COc1ccc(-c2oc3cc(O[C@@H]4O[C@H](CO)[C@@H](O)[C@H](O)[C@H]4O)c(OC)c(O)c3c(=O)c2OC)cc1O,1.05 ± 0.057,1.19 ± 0.17,1,1.05 ± 0.035,1.02 ± 0.11
CCCc1nc(C)c2c(O)nc(-c3cc(S(=O)(=O)N4CCN(CC)CC4)ccc3OCC)nn12,0.948 ± 0.022,1.02 ± 0.061,0.9505 ± 0.005,1.05 ± 0.021,1.07 ± 0.042
CC1=C2C(O)C(=O)OC3CC4C(C)(C)C(=O)C=C[C@]4(C)C(CC1)[C@]23C (stereo not given in full),0.931 ± 0.015,0.97 ± 0.13,1.015 ± 0.0071,1.01 ± 0.14,1.14 ± 0.05
CC1(C)[C@@H](O[C@H]2O[C@H](C(=O)O)[C@@H](O)[C@H](O)[C@H]2O[C@@H]2O[C@H](C(=O)O)[C@@H](O)[C@H](O)[C@H]2O)CC[C@]2(C)[C@H]3C(=O)C=C4[C@@H]5C[C@@](C)(C(=O)O)CC[C@]5(C)CC[C@@]4(C)[C@]3(C)CC[C@@H]12,1.04 ± 0.042,1.14,1.02 ± 0.03,1.22 ± 0.13,1.16 ± 0.092
CCOc1ccc(C(=O)c2cc(O)c(OC)c(OC)c2O)cc1,0.982 ± 0.054,0.925 ± 0.11,0.9935 ± 0.0021,1.09,0.948 ± 0.062
Oc1ccc(O)cc1,0.839 ± 0.11,0.856 ± 0.022,0.959 ± 0.1,1.14 ± 0.14,1.04 ± 0.2
CC(=O)OCC(=O)[C@@]1(O)CC[C@H]2[C@@H]3CCC4=CC(=O)CC[C@]4(C)[C@H]3[C@@H](O)C[C@@]21C,1.04 ± 0.077,1.08 ± 0.057,1.04 ± 0.05,1.05,1.07 ± 0.064
C=C1CCC(C2CC(=O)OC2=O)C(=O)CCC2C1CC2(C)C (stereo not given),1.01 ± 0.049,1.04 ± 0.09,0.958 ± 0.0085,1.01 ± 0.19,0.901 ± 0.018
O=C1O[C@H]([C@@H](O)CO)C(O)=C1O,0.983 ± 0.024,1.02 ± 0.12,1.01 ± 0.035,0.87 ± 0.069,0.969 ± 0.073
O=C(O)C1=CCCNC1,1.01 ± 0.061,1.01 ± 0.037,1 ± 0.013,1.13 ± 0.028,1.04 ± 0.16
COc1cc(O)c2c(=O)c(O)c(-c3ccc(O)c(O)c3)oc2c1,1.06 ± 0.014,0.992 ± 0.11,1.065 ± 0.0071,1 ± 0.12,1.045 ± 0.0071
C/C1=C\CCC(=O)C2CC(C)(C)C2CC1 (stereo not given),0.9755 ± 0.00071,0.908 ± 0.14,0.939 ± 0.012,0.918 ± 0.098,1.004 ± 0.0078
N[C@@H](Cc1ccc(O)c(O)c1)C(=O)O,1.075 ± 0.0071,1.03 ± 0.064,0.99 ± 0.071,1.01 ± 0.04,1.09 ± 0.042
Cc1cc(C2CCCCC2)n(O)c(=O)c1,1.02 ± 0.014,0.454 ± 0.12,1.24 ± 0.18,0.795 ± 0.077,1 ± 0.13
CC1=CCCC(C)=CCC(C)(C)C=CC1 [HUMULENE (alpha)],0.978 ± 0.013,1.01 ± 0.027,0.965 ± 0.021,1.04,1.15 ± 0.13
NC(=O)N/N=C/c1ccc([N+](=O)[O-])o1,0.894 ± 0.04,0.827 ± 0.13,0.9805 ± 0.0064,0.973 ± 0.11,1.08 ± 0.028
CN(C(=O)CN(CCO)CC(=O)N(C)C(C)(C)Cc1ccccc1)C(C)(C)Cc1ccccc1,1.01 ± 0.022,1.04 ± 0.11,1.11,1.15 ± 0.05,1.025 ± 0.0071
COc1cccc2c1C(=O)c1c(O)c3c(c(O)c1C2=O)C[C@@](O)(C(C)=O)C[C@@H]3O[C@H]1C[C@H](N)[C@H](O)[C@H](C)O1,0.958 ± 0.027,0.575 ± 0.037,1.03 ± 0.1,0.781 ± 0.21,0.564 ± 0.26
C[C@@H]1O[C@@H]1P(=O)(O)O,1.04,0.995 ± 0.15,1.06 ± 0.028,1.03 ± 0.028,0.997 ± 0.22
CN1CCN(CC(=O)N2c3ccccc3C(=O)Nc3cccnc32)CC1,0.944 ± 0.022,1 ± 0.067,0.9405 ± 0.0035,0.796 ± 0.014,0.813 ± 0.0099
CC(CCC(=O)O)C1CCC2C3CCC4CC(O)CCC4(C)C3C=CC12C (stereo not given),1.03 ± 0.021,0.943 ± 0.12,1.005 ± 0.0071,0.902 ± 0.071,0.964 ± 0.02
O=C(O[C@@H]1Cc2c(O)cc(O)cc2O[C@@H]1c1ccc(O)c(O)c1)c1cc(O)c(O)c(O)c1,0.946 ± 0.061,0.805 ± 0.24,1.04 ± 0.1,1.03 ± 0.11,1.08 ± 0.021
CC(=O)O[C@H](CC(=O)[O-])C[N+](C)(C)C,1.06 ± 0.05,0.958 ± 0.044,0.956 ± 0.043,0.94 ± 0.073,0.996 ± 0.0057
Cn1cnc([N+](=O)[O-])c1Sc1ncnc2[nH]cnc12,0.95 ± 0.018,1.02 ± 0.054,1.13 ± 0.057,1.03 ± 0.078,0.965 ± 0.034
